The supplement of paper PMC3334620
The full ranking holds about 33,000 sequences; the median of “E-score (-0.5 to 0.5)” is about -0.035, and the highest 2% start at about 0.35. For the sample, the highest values were picked, then their nearest neighbours and some sequences at random.

biological target: T1, Pdr3 (UniProt P33200); assay: PBM E-score (8-mer binding enrichment) (E-score (-0.5 to 0.5)); higher = stronger / more preferred TF binding; details: protein concentration: 200 nM; construct: GST-full length
T1 sequence: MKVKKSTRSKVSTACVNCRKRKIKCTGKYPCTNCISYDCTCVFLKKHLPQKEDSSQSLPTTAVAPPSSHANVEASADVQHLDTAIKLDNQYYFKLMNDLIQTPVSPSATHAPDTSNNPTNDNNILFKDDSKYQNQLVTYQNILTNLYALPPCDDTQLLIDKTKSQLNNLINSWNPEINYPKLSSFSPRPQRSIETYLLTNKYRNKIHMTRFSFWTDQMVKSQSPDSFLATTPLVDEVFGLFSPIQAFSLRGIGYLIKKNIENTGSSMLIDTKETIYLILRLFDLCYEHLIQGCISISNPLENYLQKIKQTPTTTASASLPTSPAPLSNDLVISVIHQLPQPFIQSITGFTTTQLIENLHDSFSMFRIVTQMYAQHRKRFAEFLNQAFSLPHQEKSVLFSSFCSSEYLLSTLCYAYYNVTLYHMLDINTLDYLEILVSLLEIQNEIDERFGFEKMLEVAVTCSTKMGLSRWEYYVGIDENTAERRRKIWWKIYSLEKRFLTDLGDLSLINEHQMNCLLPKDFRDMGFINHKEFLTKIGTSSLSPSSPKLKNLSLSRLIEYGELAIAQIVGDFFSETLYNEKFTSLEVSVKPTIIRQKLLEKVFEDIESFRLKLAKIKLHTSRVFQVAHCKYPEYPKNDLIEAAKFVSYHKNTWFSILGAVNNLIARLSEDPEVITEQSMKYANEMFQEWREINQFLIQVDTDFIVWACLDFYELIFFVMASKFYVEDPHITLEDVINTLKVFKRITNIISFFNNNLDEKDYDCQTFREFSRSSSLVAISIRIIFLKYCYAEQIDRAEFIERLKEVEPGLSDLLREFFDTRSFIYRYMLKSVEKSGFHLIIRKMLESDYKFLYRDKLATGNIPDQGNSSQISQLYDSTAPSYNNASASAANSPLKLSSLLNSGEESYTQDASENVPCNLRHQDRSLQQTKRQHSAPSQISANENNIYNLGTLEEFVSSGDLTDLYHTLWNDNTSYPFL
Procedure, shortened: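 Using PURExpress in vitro transcription/translation, GST-tagged yeast transcription factors were made in full-length or DNA-binding-domain form. These were applied at about 100-200 nM to double-stranded universal all-10-mer Agilent arrays, and bound protein was detected with fluorescent anti-GST. Scans were normalised with masliner before the Universal PBM Analysis Suite assigned E-scores to ungapped eight-base words pooled with their reverse complements.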

Sequence | PBM E-score
ACGGGATA | 0.38
CGGCGAGA | 0.0811
CGTACCAC | -0.102
CGGTCGAG | -0.014
CCGGGAGA | 0.369
CTTGACAC | -0.222
AATCGGAA | 0.445
TATTCCAA | -0.091
TCGCGAAA | 0.131
CCCGATCG | 0.234
AACGGACG | 0.241
CAGATCCG | 0.314
AATTTCCG | 0.442
CAAACGGG | 0.184
CCAACGGG | 0.213
AGGATATC | -0.0388
GCCGGACC | 0.303
GCAACGGC | 0.152
CACCCGTA | 0.151
GATTCCAC | 0.19
CCCCGAAC | 0.129
AACTCCGG | 0.416
CAAGGAAG | -0.0209
AGCGGCAC | 0.118
AAACCCGG | 0.401

Sequence | PBM E-score
AATGCCGG | 0.308
AATCCGCA | 0.246
CACACGGA | 0.304
GACCTAGA | -0.115
TCTGGCAA | 0.0125
GGCCGGAC | 0.216
GAGGATCC | 0.235
GATCCGGA | 0.437
AGTGATCA | -0.0706
ACGACACC | 0.0551
AGGCAGCC | 0.0506
GGCGGACA | 0.185
TCGAGAAA | -0.197
CGACCTCC | 0.208
ATCTCAGG | 0.00088
AGAGGGGC | -0.138
ATGTCGAC | 0.0706
AACGGCTT | 0.0106
GCAGGGAA | 0.0453
AGAGCGGA | 0.229
GGGGATTA | 0.162
AAACCAGT | -0.227
GAGCGGGC | 0.113
ACGGATCG | 0.236
CACAGCAG | -0.234

Sequence | PBM E-score
ACCGTTCC | 0.364
CGACGGAC | 0.342
CCGGCCTA | 0.184
AAGCGGAA | 0.387
ATGGAATC | 0.205
CCCACCCG | 0.387
ACGCGGCC | 0.0489
CCCTGAAA | -0.0909
GGCACGGA | 0.314
ACTCTGCA | -0.125
CTAAGAAG | -0.0671
CTTTTAAA | -0.00725
CGTTCCGA | 0.455
GCGTAGTA | -0.095
GACGTATC | -0.0675
CTGCTCCC | -0.0396
ATTGTCGG | 0.193
ATCTTCCC | 0.268
AGTGGCGC | 0.153
AGGGAACA | -0.0421
GGTCGACC | 0.38
CGCCGGCG | 0.452
TCCCCGGA | 0.411
CTCACCAA | 0.136
CGCTAAAA | 0.00276

Sequence | PBM E-score
AACGGATG | 0.283
AGGAACGC | -0.00648
ACGCGCAC | -0.111
GCTCCGAA | 0.361
CCTCCGTC | 0.15
CCTCTAAC | -0.199
ACATTCCA | -0.0365
CGCGGGGC | 0.304
CCGACGAA | 0.193
CACGGGAG | 0.0682
GGCAGAAC | 0.123
GGGAAAAA | 0.176
CCGGCTTA | 0.356
GTTCCGTA | 0.471
AAGGCATC | -0.216
CTTGACTA | -0.119
AGGAAATA | 0.121
ACGGCACC | -0.0873
GGCCCCCC | -0.0393
ACGAATAT | 0.0203
AATGAGGA | -0.177
AACCGCGT | 0.141
AGTTCCTG | -0.0933
AGCGGACC | 0.175
ACCTACGC | -0.0495

Sequence | PBM E-score
GAACCGGC | 0.247
AGCAAAAG | -0.336
GTCTCGGA | 0.306
CCGCTCCG | 0.378
GCGGGTGA | 0.26
GTACCGTA | 0.029
GTCAGTAA | -0.145
GCGCACGA | 0.0416
CGGCGCGC | 0.245
ACTTCCCA | -0.0401
ACTCCGTA | 0.13
GGATACCA | 0.212
CAATAAGA | -0.172
AGTCGGCC | 0.13
CAATTCCG | 0.435
CCGGACGG | 0.396
CTCCTCAA | -0.152
CACTAAGG | -0.0887
CGGGACAC | 0.245
AGGAAAAA | -0.157
ATCGCGGC | 0.213
TGGAACAA | -0.0164
ATATTCCG | 0.426
ATACTCCG | 0.371
AGCCCGGA | 0.355

Sequence | PBM E-score
CCGGTGTA | 0.153
GGGTTTGA | -0.0398
CAGGTAAA | -0.0305
CCGATGGC | 0.175
CATCCCCG | 0.354
GCGGAACC | 0.482
CCGGCAGC | 0.362
ACACCTCT | -0.0108
CGCCGGAA | 0.45
ACGGCCGG | 0.344
ACGGATTA | 0.217
CTCGCTCC | 0.0762
GGGCGGGA | 0.35
CGCCCGGA | 0.396
CGGCGCCG | 0.463
CTAACGGC | -0.00464
AGTCTGCG | -0.259
AGATCCCT | -0.142
GCGGGATA | 0.322
AATCTCTG | -0.185
CAGATCTA | -0.337
GCCCAGGC | -0.138
CGGAAGGA | 0.396
CGGCGGAG | 0.372
CGGAGCGC | 0.266

Sequence | PBM E-score
CGATCGGA | 0.196
ACCCGGAG | 0.38
CGGGGTGA | 0.214
AAATACGG | 0.0148
CGGTACCA | 0.0596
AGGCACGC | 0.049
CGCGAAAA | 0.096
ATGTTCCA | 0.0325
CACGGACC | 0.378
AAACGGAT | 0.377
CTGCCGCC | -0.0369
ACGGCCCG | 0.22
TCGCGGAA | 0.404
CCCCCGAG | -0.0658
CTCGGTCA | 0.00197
GAATCTCC | 0.225
ATGCCAGC | -0.22
CCTACGGA | 0.239
ACCCGGCT | 0.24
CGGGGTTA | 0.304
AATGTTAT | 0.00821
AGCGCGGA | 0.331
